We go through 61 molecules from PubChem BioAssay AID624483 (NMMLSC, 2012).

The structures appear in SMILES notation. About 11,000 (3.1%) of roughly 360,000 compounds were called active. Inconclusive results (about 2%) are left out. What follows is part of a selection rich in actives, with near analogues and random picks from the rest. A number with no mark means an inactive call. Rule as the data show it: active = fluorescence intensity above about 16000; inconclusive = no clear call, values can overlap the other calls; inactive = below that.

The assay can be described thus: counter-screen for toxin protease inhibitors: compound fluorescence, primary screen, artefact control for toxin protease inhibitor project, biochemical, multiplex microsphere, HTS (AID 624483). The settings on record: compound autofluorescence counterscreen, microsphere flow cytometry; hits give high values.
For `Cc1cc(C)c(NC(=S)N2CCCC2C(=O)O)c(C)c1` (stereo unspecified), the fluorescence intensity was 2490.
With `CCOC(=O)N1CCN(C(=O)c2cnc3n(c2=O)CCS3)CC1` the figure was 2800; with `CC(=O)NC1=NC(=O)CS1`, 22000 (active); with `COc1ccc(S(=O)(=O)N2CCCCCC2)cc1NC(=O)Cc1ccc(OC)c(OC)c1`, 3920.
As for `CC(=O)N1CCN(C(=O)c2cc(-c3ccc(C)o3)nc3ccccc23)CC1`, the figure is 7930; as for `Fc1ccc(N2CCN(Cc3ccc4c(c3)OCO4)CC2)cc1`, 22800 (active).
As for `Cc1cccc(CCNS(=O)(=O)c2ccc3c(c2)NC(=O)CO3)c1`, the figure is 6090; as for `CC(C)(O)C1=C[N+](=O)CC=C1`, 6070.
Regarding `O=C(NC(c1ccc(Cl)cc1)c1cnccn1)C1CCN(Cc2ccc(Cl)cc2)CC1` (stereo unspecified), the fluorescence intensity was 4620.
With `O=C(Nc1ccc2c(c1)CCC2)c1ccc(Br)s1` the figure was 4300; with `CSc1cccc(NC(=O)C2CCCN2S(=O)(=O)c2ccc3c(c2)CCC(=O)N3)c1` (stereo unspecified), 22100 (active).
With `Cc1ccc([C@H]2N[C@]3(CCCN(CC4CCCCC4)C3=O)[C@H]3C(=O)N(Cc4ccccc4)C(=O)[C@@H]23)cc1` the figure was 3930.
With `Cc1ccc(NS(=O)(=O)c2c(C)[nH]c(=O)[nH]c2=O)cc1C` the figure was 10900.
`Cn1c(SCC(=O)c2cccs2)nnc1-c1ccco1`: the fluorescence intensity was 8030.
With `CCOC(=O)[C@]12CCC=C1N(Cc1ccco1)C(=O)[C@H](CC(=O)NCc1cccc(C(F)(F)F)c1)C2` the figure was 4290; with `COc1ccc(S(=O)(=O)N2CCC(C(=O)NCc3ccco3)CC2)cc1C`, 3590.
With `O=C(CSc1nnc(Cc2ccccc2)n1-c1ccccc1)N1CCOCC1`, the fluorescence intensity is 16700 (active).
As for `Cc1ccc(S(=O)(=O)N2CCN(C(=O)CCC(=O)NC3CCCc4ccccc43)CC2)cc1` (stereo unspecified), the figure is 7770; as for `C/C(=N/NC(=O)CCc1ccccc1)c1ccco1`, 2010; as for `CC(=O)NC1CCN(CC(=O)Nc2nccs2)CC1`, 3460.
As for `C=CCn1c(SCCOc2ccc(OC)cc2)nnc1C(NC(=O)c1ccc(OC)cc1)C(C)C` (stereo unspecified), the figure is 24400 (active).
In the case of `CCOC(=O)C1CCN(C(=O)/C=C/c2cc(OC)c(OC)c(OC)c2)CC1`, the fluorescence intensity is 2640.
As for `COc1ccc(S(=O)(=O)N2CCC(C(=O)N3CCCC3)CC2)cc1C`, the figure is 2980; as for `O=C(O)c1ccccc1Cc1ccc(F)c2ccccc12`, 3460; as for `CC1CCCN(C(=O)Cn2c(=O)oc3ccccc32)C1` (stereo unspecified), 3850.
Regarding `O=C(Nc1ccccc1C(=O)N1CCCCCC1)c1ccccc1Cl`, the fluorescence intensity is 6360.
On to `CCOc1ccc(NC(=O)N(CCC(C)C)C(C)c2ccco2)cc1` (stereo unspecified), for which the fluorescence intensity is 2150.
With `CSc1ccc(/C=N\NC(=O)COc2ccc(Cl)cc2Br)cc1` the figure was 17700 (active); with `CC/C(C)=N/Nc1nc2sc3c(c2c(=O)[nH]1)CC(C)(C)OC3`, 3170.
With `Cc1cccc(CN2CCN(C3CN(Cc4cn(Cc5cc(C)cc(C)c5)nn4)S(=O)(=O)C3)CC2)c1` (stereo unspecified), the fluorescence intensity is 4640.
On to `Cc1cc2ccccn2c1C(=O)c1cccc(F)c1`, for which the fluorescence intensity was 3460.
As for `Clc1ccc(Cl)c(Oc2ccc(Oc3nc(Cl)ccc3Cl)cc2)n1`, the figure is 16400 (active); as for `O=c1oc2ccccc2c(=O)c2ccccc12`, 3730.
As for `O=C(c1c(F)cccc1Cl)N1CCN(c2ccccn2)CC1`, the figure is 6090; as for `CC1(C)CC(=O)C=C(NCCCN2CCCC2=O)C1`, 10600.
Turning to `O=C(COc1ccc(Cl)cc1Cl)N/N=C/c1ccccn1`, the fluorescence intensity is 5790.
As for `COc1ccc(OCCCC(=O)Oc2ccc(OC)cc2)cc1`, the figure is 21300 (active); as for `Cc1cc(C)cc(NC(=O)COC(=O)c2cc(C)oc2C)c1`, 4090; as for `COc1ccc(-c2csc(N3CCN(Cc4ccc5c(c4)OCO5)CC3)n2)cc1`, 23000 (active).
In the case of `CCCc1nc2c3ccccc3ccn2c1Cc1ccccc1C(F)(F)F`, the fluorescence intensity was 5310.
With `Cc1cc(C)c2cc(CN(Cc3cccs3)Cc3nnnn3CC3CCCO3)c(=O)[nH]c2c1` (stereo unspecified) the figure was 11000; with `COc1cc(C2C3C(=O)N(c4ccccc4)C(=O)C3ON2c2ccccc2)ccc1O` (stereo unspecified), 3690.
With `CC(=O)N1Cc2cc(C(=O)NCc3cccc(F)c3)nc(-c3cccc(C4=CCCCC4)c3)c2[C@H]1CCO` the figure was 5630; with `C/C(=N/OC(=O)c1c(-c2c(F)cccc2Cl)noc1C)c1cnccn1`, 3970.
With `C[C@H](NC(=O)C1CCN(S(=O)(=O)c2ccccc2)CC1)C(=O)NCc1ccccc1` the figure was 5500.
As for `Cc1cccc(CNC(=O)c2sc(=O)n(Cc3ccccc3C)c2C)c1`, the fluorescence intensity was 4210.
Take `COc1cc(NC(=O)C2CC(c3ccccc3O)=NO2)c(OC)cc1Cl` (stereo unspecified): the fluorescence intensity is 3150.
With `CCC(C)(C)NC(=O)CN(Cc1cccs1)C(=O)CNS(=O)(=O)c1ccc(F)cc1` the figure was 4360; with `Cc1ccccc1N1C(=O)C2ON(c3ccccc3)C(c3ccncc3)C2C1=O` (stereo unspecified), 23600 (active); with `O=C(NC(=S)Nc1ccc(NC(=O)c2cccs2)cc1)c1ccc([N+](=O)[O-])cc1`, 8970.
As for `COC(=O)c1nc(NC(=O)c2ccccc2)n[nH]1`, the figure is 19900 (active).
As for `CCC/C(O)=C1\C(=O)CC(C)(C)CC1=Nc1ccccc1OC`, the figure is 2780; as for `CCCS(=O)(=O)Nc1c(C(=O)O)[nH]c2ccccc12`, 10100.
For `Cc1cc2nc(-c3ccc(F)cc3)c(Cc3ccsc3)n2c(C)c1Br`, the fluorescence intensity is 4760.
As for `Cc1ccc(NS(=O)(=O)c2cc3c(cc2Br)NC(=O)CO3)cc1C`, the figure is 2960; as for `O=C(C1CCCO1)N(Cc1ccccc1)c1ccccc1` (stereo unspecified), 16100 (active).
With `CC1(C)CC(CCC(=O)Nc2ccccc2Cl)C(=O)O1` (stereo unspecified) the figure was 23100 (active); with `N#Cc1ccccc1NC(=O)c1ccc2c(c1)OCO2`, 3490; with `S=c1[nH]nc2c3c4c(sc3ncn12)CCCC4`, 2950.
With `Cc1cc(C(F)(F)F)nc(SCC(=O)Nc2nccs2)n1` the figure was 4960; with `CN(CC(=O)NC1CCN(Cc2ccccc2)CC1)S(=O)(=O)c1ccc(Cl)s1`, 4220.
